# This is a sample that favours compounds with a hit; in the whole collection about 9.2% have one here.
# SMN2 splice enh: increases expression of the SMN2 splice variant; hit rate 2.8% among 210,000; Potency, µM (top dose mostly 46.1 µM), hits mostly activators; HEK293 SMN2-luciferase splicing reporter, luminescence, 30-36 h; also: nearly all actives have a fitted effect of over 55% in size
#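 HEK293 cells carry an SMN2 minigene-luciferase reporter in which exon 7 inclusion puts luciferase in frame. Cells were seeded at 2000 cells/well, attached for 10-12 hours, then exposed to compounds for 30-36 hours at 37C before ONE-Glo luminescence.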
# ELG1 genotox: genotoxicity induction in ELG1-luciferase HEK293T cells | HEK293T ELG1-luciferase reporter, luminescence, 16 h | Potency, µM (highest dose often 46 µM), hits mostly activators | hit rate 1.3% among 330,000; also: nearly all actives have a fitted effect of over 60% in size
#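 Step 1: seed 2,000 HEK293T ELG1-luciferase cells per well. Step 2: add compound or DMSO, incubate 16 hr at 37 °C. Step 3: ONE-Glo, 30 min at room temperature, read luminescence.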
# FLuc counter: counter-screen for miR-21 project: firefly luciferase inhibitors or activators; purified FLuc, Km substrates, luminescence inhibition; P08659; Potency, µM (doses to about 57.5 µM), hits mostly inhibitors; hit rate 6.9% among 360,000; also: nearly all actives have a fitted effect of over 55% in size
# Target sequence (P08659 whole entry, looked up): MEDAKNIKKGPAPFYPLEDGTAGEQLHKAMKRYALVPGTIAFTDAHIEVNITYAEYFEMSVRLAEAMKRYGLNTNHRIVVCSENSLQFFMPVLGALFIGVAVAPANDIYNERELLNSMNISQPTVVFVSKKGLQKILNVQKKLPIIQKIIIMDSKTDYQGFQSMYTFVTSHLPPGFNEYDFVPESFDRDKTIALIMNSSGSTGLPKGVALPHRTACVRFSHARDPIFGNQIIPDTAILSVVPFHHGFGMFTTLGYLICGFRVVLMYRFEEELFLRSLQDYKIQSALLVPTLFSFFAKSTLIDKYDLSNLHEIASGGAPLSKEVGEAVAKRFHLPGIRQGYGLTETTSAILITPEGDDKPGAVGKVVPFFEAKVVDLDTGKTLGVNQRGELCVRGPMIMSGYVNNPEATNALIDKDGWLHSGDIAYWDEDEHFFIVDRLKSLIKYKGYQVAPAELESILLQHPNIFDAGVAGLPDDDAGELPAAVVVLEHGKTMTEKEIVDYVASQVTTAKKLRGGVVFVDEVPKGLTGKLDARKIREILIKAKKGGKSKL
#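 Biochemical qHTS of compounds, final roughly 60 µM downward over six points, against 10 nM purified firefly luciferase using Km concentrations of substrates (10 uM D-luciferin, 10 uM ATP) in Tris acetate pH 7.5 buffer; luminescence output.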
# ELG1 repair inh: ELG1-dependent DNA repair inhibition. HEK293T ELG1-luciferase reporter, luminescence, 16 h; DNA damage induced by 5-fluorouridine. Potency, µM (doses to about 46.1 µM), hits mostly inhibitors. hit rate 2.3% among 330,000. AID 504467; also: nearly all actives have a fitted effect of over 55% in size
#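 Luminescence from the luciferase reporter, measured 30 min after ONE-Glo reagent at room temperature, was the read-out. Beforehand, 2,000 cells per well were exposed for 16 hr at 37 °C to 5-fluorouridine together with compound or vehicle.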
# NPC1 promoter act: activates the NPC1 promoter. Huh7 NPC1 promoter luciferase reporter, 24 h. Potency, µM (titrated, usually from 9.22 µM), hits mostly activators. hit rate 2.4% among 320,000; also: nearly all actives have a fitted effect of over 60% in size
#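 Huh7 reporter cells (NPC1 promoter driving luciferase) are dosed with compound for 24 h at 37 °C, 5% CO2; luciferase detection reagent is then added and luminescence measured after 10 min at ambient temperature.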
# Rab9 promoter act: activates the Rab9 promoter. hit rate 2.8% among 320,000. Potency, µM (series often up to 9.22 µM), actives largely listed as activators. Huh7 Rab9 promoter-luciferase reporter, luminescence, 24 h; also: nearly all actives have a fitted effect of over 60% in size
#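 Huh7 cells stably carrying Rab9 promoter–luciferase reporter, plated 1500 cells/well, compound added after 2 h and incubated 24 h at 37 °C; luciferase luminescence then read after 10 min with detection reagent.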
# Numbers stand for hits; - = inactive; ? = inconclusive; . = no result shown; [ ] = dose if it differs, or a comment. Calls follow the shape of the dose curve; as a rule, active = well fitted curve in the direction sought with a large enough effect; inconclusive = small, poorly fitted or top-dose-only effect, or another doubt; inactive = no such curve, though single readings can be large; an effect the other way counts as inactive or inconclusive.
SMILES,SMN2 splice enh,ELG1 genotox,FLuc counter,ELG1 repair inh,NPC1 promoter act,Rab9 promoter act
CC(/C=N/Nc1nc(N2CCCCC2)nc(N2CCCCC2)n1)=C\c1ccccc1,-,-,-,-,-,-
CC(Oc1ccc(Cl)cc1Cl)C(=O)OCn1nnc2ccccc2c1=O (stereo not drawn),-,-,-,-,-,-
CCc1ccccc1NC(=O)COc1cccc2ccc(C)nc12,-,-,-,?,-,-
COc1cccc(NC(=S)NN=C2CCCCCC2)c1,14µM,?,8.5µM,?,3.5µM,3.2µM
Cc1cccc(S(=O)(=O)NNC(=O)c2sc(C)nc2C)c1,-,-,-,-,-,-
COc1cc(NC(=O)c2nc3ccccc3n(C)c2=O)cc(OC)c1OC,-,.,-,.,.,.
CCn1c(-c2cc(-c3cccc(OC)c3)nc3ccccc23)n[nH]c1=S,-,-,24µM,-,-,-
COc1ccc(NC(=O)c2cc(C(C)C)on2)c(OC)c1,15.8µM,14.6µM,?,?,?,3.55µM
COc1cc(C=O)ccc1OCc1ccc(Cl)nc1,.,?,4.78µM,?,-,-
CCN(CC)S(=O)(=O)c1cc(NC(=O)Cc2n[nH]c(=O)c3ccccc23)ccc1C,.,-,-,20.6µM,-,-
O=c1cc(-c2cccc(F)c2)[nH]c2ccccc12,-,?,-,-,-,-
O=C(Nc1ccc(S(=O)(=O)NCc2ccccc2)cc1)Nc1ccc2c(c1)OCO2,?,?,21µM,-,-,-
CCOC(=O)C(Cc1ccccc1)C(=O)NCc1cccnc1 (stereo not drawn),.,-,-,?,-,-
Cc1ccc(C(=O)/C=C\NCc2ccccc2)cc1,?,-,10.7µM,?,?,?
CC(=O)Nc1sc(N/N=C/c2ccccc2)nc1-c1ccc(C)cc1,.,-,8.5µM,?,-,-
CCC(=O)c1ccc(OCCSc2ncccn2)cc1,7.94µM,3.66µM,19µM,?,3.98µM,2µM
O=c1c2ccccc2nnn1COc1ccc(F)cc1Cl,?,?,?,?,?,2.5µM
O=C1SC(c2ccccc2)=C/C1=C\N1CCCCC1,-,-,19µM,?,-,-
COc1ccc(NC(=O)N/C=C/c2ccc(Cl)cc2)cc1,-,-,-,-,-,-
Cc1ccc(NC(=O)Nc2ccccc2C(=O)NCc2ccccc2)cc1,-,?,4.78µM,?,-,-
NC1=C2NC=N[C@@H]2N(C/C=C\c2ccccc2)C=N1,-[9.22 µM],.,.,.,.,.
COc1ccccc1NC(=O)c1cc(-c2cc(OC)c(OC)c(OC)c2)nc2ccccc12,.,-,-,?,-,-
COc1ccc(NC(=O)/C(Cl)=C(/Cl)S(=O)Cc2ccccc2)cn1 (stereo not drawn),-,-,-,8.2µM,-,-
O=C(CCN1C(=O)/C(=C/c2ccccc2)SC1=S)Nc1cccnc1,.,-,-,-,-,-
Cc1cc(C)nc(/N=c2/ssnc2Cl)c1,-,-,-,?,-,-
SMILES,SMN2 splice enh,ELG1 genotox,FLuc counter,ELG1 repair inh,NPC1 promoter act,Rab9 promoter act
CC(C)(C)c1ccc(C(=O)Nc2cccc(S(=O)(=O)NC3=NCCC3)c2)cc1,.,-,0.135µM,?,2.51µM,?
CC1=C(C(=O)OCc2ccccc2)C(c2ccc([N+](=O)[O-])cc2)NC(=O)N1 (stereo not drawn),.,-,-,?,-,-
CCOc1ccc(NC(=O)CN2CCN(c3ccc(Cl)cc3)CC2)cc1,.,.,-,.,.,.
CN(C)S(=O)(=O)c1ccc2c(c1)nnn2CCNC(=O)Nc1ccc(Br)cc1,.,.,-,.,.,.
O=C(Nc1cccc(-c2csc(-c3ccccc3)n2)c1)c1cccs1,-,-,11µM,-,-,-
Cn1c(CNC(=O)c2ccc(F)cc2)nc2ccccc21,-,-,-,-,-,-
Cc1ccccc1Nc1oc(-c2ccccc2)nc1-c1ccccc1,-,.,.,.,.,.
CCOc1cc(C2c3c(-c4ccccc4O)n[nH]c3C(=O)N2CCc2ccccc2)ccc1O (stereo not drawn),-,.,-,.,.,.
Cc1ccc(Cl)cc1NC(=O)C1CC1c1ccccc1 (stereo not drawn),.,-,-,-,-,-
COCc1ccc(C(=O)N(C)CC2CCCN(CCc3ccc(OC)cc3)C2)o1 (stereo not drawn),.,?,17µM,?,?,?
CCN(c1ccccc1)S(=O)(=O)c1ccc(Cl)c(NC(=O)CN2CCCCCC2)c1,.,-,-,16µM,-,-
CCOC(=O)c1c(C)[nH]c(C)c1S(=O)(=O)N(C)CC(=O)N1CCN(c2cccc(C)c2C)CC1,.,.,-,.,.,.
CN=c1scc(-c2ccc(Br)cc2)n1C,-,-,-,-,-,-
Cc1ccc(CN2CCSc3ccc(C(=O)NCc4ccccn4)cc32)cc1,-,-,-,-,-,-
Cc1ccc(S(=O)(=O)N2CCCCC2)cc1NC(=O)Cc1c[nH]c2ccccc12,-,-,-,-,-,-
COC1=C/C(=C/c2c(N)n3nc(-c4ccc(C)cc4)sc3nc2=O)C=CC1=O,?,?,15.1µM,?,-,-
CCOc1ccc(C(=O)Nc2nnc(SCC(=O)NCC3CCCO3)s2)cc1 (stereo not drawn),.,?,0.3µM,?,0.1µM,?
CN(C(=O)COC(=O)c1ccc(Cl)c(S(=O)(=O)N2CCCCC2)c1)C1(C#N)CCCCC1,.,-,-,-,-,-
CCOC(=O)c1ccc(NC2=CC(=O)C(=O)c3ccccc32)cc1,?,-,-,-,-,-
CN(C)C(CNc1ncnc2sc3c(c12)CCCC3)c1ccco1 (stereo not drawn),.,-,-,-,-,-
Cc1ccc(C(=O)CC(c2cccs2)S(=O)(=O)c2ccc(C)cc2)cc1 (stereo not drawn),-,?,1.3µM,?,-,?
C/C(=N\NC(=O)CN(c1ccccc1)S(C)(=O)=O)c1ccccc1O,-,-,-,16µM,-,-
COc1ccc(-c2nc3ccccc3s2)cc1NC(=O)c1ccccc1F,-,.,-,.,.,.
CC1=NNC(=S)NCCCN2CCN(CCCNC(=S)NN=C(C)C=NNC(=S)NCCCN3CCN(CCCNC(=S)NN=C1)CC3)CC2,-[9.22 µM],.,.,.,.,.
CC(C)[C@@H](C(=O)N[C@@H](Cc1ccccc1)C(=O)O)N1C(=O)N2CCc3c([nH]c4ccccc34)[C@@]2(C)C1=O,.,-,-,-,-,-
SMILES,SMN2 splice enh,ELG1 genotox,FLuc counter,ELG1 repair inh,NPC1 promoter act,Rab9 promoter act
CCCn1c(=O)c(C(=O)Nc2ncccc2C)c(O)c2ccccc21,-,-,-,-,-,-
Nc1ccc(C(=O)OCC(=O)N2CCOCC2)cc1[N+](=O)[O-],20µM,?,?,?,?,?
O=C(Nc1nc(-c2ccc(Cl)cc2)cs1)C1CCCO1 (stereo not drawn),-,?,15µM,?,-,?
Cc1cccc(-c2nc3cc(NC(=O)c4ccc(OCC(C)C)cc4)ccc3o2)c1,-,.,-,.,.,.
COc1ccc(-c2cc3ncc(-c4ccccc4)c(N)n3n2)cc1,11µM,?,0.95µM,?,1.4µM,1.8µM
Cc1ccc2nc(SCC(=O)Nc3ccc(C(N)=O)cc3)[nH]c2c1,.,-,-,-,-,-
COc1ccc(NC(=O)c2ccc(CN3CCc4ccccc4C3)cc2)cc1OC,.,-,?,?,-,-
Cc1c(Cl)cnc(NC(=O)COC(=O)c2ccncc2)c1Cl,.,-,-,-,-,-
